In paper PMC4336329 (PLoS ONE, 2015):
About 14,000 (4.5%) of roughly 310,000 compounds showed an effect of 50% or more. Effects have a minus sign here. Shown is part of a subset that was picked to be rich in strong results.

target: human ether-à-go-go-related gene (hERG) potassium channel (human, UniProt Q12809); experiment: primary screen, population patch clamp on CHO cells stably expressing hERG; higher = less effect of the substance
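Note: peak tail current of the secondary pulse compared with the same well before compound.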

Sequence of human ether-à-go-go-related gene (hERG) potassium channel (Q12809 whole entry, looked up): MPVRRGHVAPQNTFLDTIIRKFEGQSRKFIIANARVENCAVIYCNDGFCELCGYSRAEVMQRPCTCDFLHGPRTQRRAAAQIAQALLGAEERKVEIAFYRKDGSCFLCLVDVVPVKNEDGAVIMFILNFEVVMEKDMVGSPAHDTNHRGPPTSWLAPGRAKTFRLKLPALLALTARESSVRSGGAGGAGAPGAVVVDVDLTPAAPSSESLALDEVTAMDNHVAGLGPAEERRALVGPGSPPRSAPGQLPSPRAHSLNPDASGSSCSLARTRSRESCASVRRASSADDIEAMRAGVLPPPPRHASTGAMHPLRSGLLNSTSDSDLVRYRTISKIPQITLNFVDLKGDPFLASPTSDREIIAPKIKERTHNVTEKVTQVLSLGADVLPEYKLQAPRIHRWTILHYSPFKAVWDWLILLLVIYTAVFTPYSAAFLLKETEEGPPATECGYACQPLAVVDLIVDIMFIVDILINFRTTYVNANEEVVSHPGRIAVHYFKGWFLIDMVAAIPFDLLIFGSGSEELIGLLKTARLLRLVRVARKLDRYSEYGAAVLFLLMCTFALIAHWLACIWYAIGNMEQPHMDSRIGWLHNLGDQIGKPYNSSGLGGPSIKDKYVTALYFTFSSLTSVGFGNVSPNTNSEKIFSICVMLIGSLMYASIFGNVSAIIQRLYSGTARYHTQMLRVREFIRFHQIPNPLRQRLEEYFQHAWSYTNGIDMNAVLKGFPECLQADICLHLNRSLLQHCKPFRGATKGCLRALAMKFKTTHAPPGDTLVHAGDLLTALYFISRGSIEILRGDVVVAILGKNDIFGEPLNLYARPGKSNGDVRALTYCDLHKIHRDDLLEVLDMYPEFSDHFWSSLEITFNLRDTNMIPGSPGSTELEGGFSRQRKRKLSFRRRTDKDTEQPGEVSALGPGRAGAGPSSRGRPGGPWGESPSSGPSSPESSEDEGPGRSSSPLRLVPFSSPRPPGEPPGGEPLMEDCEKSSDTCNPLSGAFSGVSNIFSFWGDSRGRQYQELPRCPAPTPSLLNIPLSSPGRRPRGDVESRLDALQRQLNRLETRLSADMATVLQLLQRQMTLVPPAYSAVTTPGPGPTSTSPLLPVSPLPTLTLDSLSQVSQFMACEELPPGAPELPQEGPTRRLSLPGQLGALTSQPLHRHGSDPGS

Compound | hERG current change (%, negative = inhibition) at 10uM
O=C(NCc1ccccn1)C1CCN(C(=O)c2cc3sccc3n2Cc2ccc(F)cc2)CC1 | -46.5%
COc1ccccc1-n1c(SCC(=O)NC2CC2)nc2ccccc2c1=O | -23.1%
CC(C)(O)C(=O)NN(Cc1ccccc1)c1ccccc1 | 16.2%
C[N+]12CCC(CC1)C(C(O)(c1cccc(Cl)c1)c1cccc(Cl)c1)C2.[I-] (stereo not drawn) | 13.6%
CCOCc1c(C(=O)NC2CCCCCC2)oc2ccccc12 | 8.56%
COc1ccc(NC(=O)CSc2nc3ccccc3c(=O)n2CCCN2CCC(C)CC2)c(OC)c1 | -81.6%
COc1ccc(CNc2nc(SCc3cc(=O)n4cc(Cl)ccc4n3)nc3ccccc23)cc1 | -44%
Cc1c(-c2cccc(NC(=O)c3ccco3)c2)nc2ncccn12 | -13.3%
Cc1ccc(C2CC(=O)Nc3c2ccc2ccccc32)cc1[N+](=O)[O-] (stereo not drawn) | 6.65%
O=C(COC(=O)c1ccc(F)cc1)Nc1cc(S(=O)(=O)N2CCOCC2)ccc1N1CCCC1 | -28.2%
Cc1ccc2[nH]c(=O)c(CN(CC3COCCO3)C(=O)Nc3ccccc3C)cc2c1 (stereo not drawn) | 3.87%
CCC(CC)C(=O)N1CC(=O)Nc2ccc(F)cc2C1c1ccccc1 (stereo not drawn) | -11.4%
COc1cccc(C(=O)NC2CCN(CC(=O)Nc3ccccc3Cl)CC2)c1 | -55.4%
Clc1ccc2noc(-c3ccccc3)c2c1 | 7.67%
COc1cccc(CN2CCC(n3nccc3NC(=O)CCCc3ccccc3)CC2)c1 | -71.3%
COc1ccc(CCN(C)CCCC(C#N)(c2cc(OC)c(OC)c(OC)c2)C(C)C)cc1OC.Cl (stereo not drawn) | -64.1%
Cc1cccc(C(C(=O)NC2CCCCC2)N(C(=O)c2csnn2)C2CC2)c1 (stereo not drawn) | 7.99%
O=C(NCc1nc2ccccc2[nH]1)c1cccc(S(=O)(=O)N2CCCCC2)c1 | 13.9%
O=C1CN(C(=O)CN2CCOCC2)C(c2ccccc2)c2cc(Br)ccc2N1 (stereo not drawn) | -32.3%
COc1ccc(COC(=O)Nc2c(SC)nsc2SC)cc1 | 11.5%

Compound | hERG current change (%, negative = inhibition) at 10uM
N#Cc1nc(-c2ccc(OCc3ccccc3Cl)cc2)oc1NCCCn1ccnc1 | -13%
O=C(/C=C/c1cccc([N+](=O)[O-])c1)NCCSCc1c(Cl)cccc1Cl | -11.9%
COCCCN1C(=O)C(O)=C(C(C)=O)C1c1cccc(F)c1 (stereo not drawn) | 7.18%
O=C(CSc1ccc2nnc(-c3ccccn3)n2n1)Nc1cccc(F)c1 | -40.6%
CCN(c1ccc(OC)cc1)S(=O)(=O)c1nnc(NC(=O)c2ccccc2Cl)s1 | 15.5%
CC1CCCN(CC(O)COCC2COc3ccccc3O2)C1.Cl (stereo not drawn) | -28.2%
COc1ccc(C2Nc3ccccc3NC3=C2C(=O)CC(C)(C)C3)cc1O (stereo not drawn) | 19%
COc1cc(O)c(C(CCN2CCCC(C)C2)c2ccc3c(c2)OCO3)c(OC)c1 (stereo not drawn) | -77.5%
COc1ccc(N(CC(=O)NCc2ccccc2)S(=O)(=O)c2c(C)n[nH]c2C)cc1 | -35.6%
CCN(Cc1ccncc1)C(=O)c1cc(COc2ccc(OC)cc2Cl)on1 | -22.6%
COc1ccc(NC(C)=O)cc1NC(=O)c1ccc(Cl)cc1 | -18.2%
Clc1ccc(Cn2c(-c3cccnc3Cl)nc3ccccc32)cc1 | -70.7%
FC(F)(F)c1ccc2c(c1)ncn2C1CCN(Cc2nnnn2C2CCCCC2)CC1 | -59.6%
O=C(CN1CCN(C(=O)c2ccco2)CC1)Nc1ccc(Cl)c(C(F)(F)F)c1 | -67.1%
NS(=O)(=O)c1ccc(NCc2ccccc2OCc2ccccc2F)cc1 | -2.39%
OC(CNc1nc(-c2cccnc2)nc2ccccc12)c1ccccc1 (stereo not drawn) | -36.4%
Cc1cccc(-c2noc(CNC(=O)Nc3ccc(F)cc3)n2)c1 | 8.56%
CCc1ccc2c(CN3CCOCC3)cc(=O)oc2c1 | -31.7%
COC(=O)N/N=C/c1ccc(-c2cccc(Cl)c2)o1 | -3.5%
S=C(N/N=C/c1ccc2ncccc2c1)Nc1ccccc1 | 63.6%

Compound | hERG current change (%, negative = inhibition) at 10uM
Cc1cc(Cl)ccc1OC(C)C(=O)Nc1ccc([N+](=O)[O-])cn1 (stereo not drawn) | -75.9%
Cc1ccc(NC(=O)CN2CCN(c3ccccn3)CC2)c(Cl)c1 | -1.57%
CC(C)CN1CCN(Cc2cc3ccccc3[nH]2)CC1CCO (stereo not drawn) | -8.69%
OCCC1CN(Cc2cnc(N3CCCC3)s2)CCN1C1CCCC1 (stereo not drawn) | -7.38%
CC(C)N1C(=O)CCC1C(=O)NCCc1ccccc1 (stereo not drawn) | -6.11%
Cc1ccccc1-c1nc(CN2CCC(C(=O)NCCCN3CCCC(C)C3)CC2)c(C)o1 (stereo not drawn) | 28.6%
CCOC(=O)C1CCN(C2=NC(=O)/C(=C/c3ccccc3OC)S2)CC1 | -22.9%
C=CCn1c(SCC(=O)NCc2ccco2)nnc1-c1ccc2ccccc2n1 | -28.2%
N#Cc1ccc(N2CCN(c3ccc(F)cc3)CC2)cc1 | -16.9%
COc1ccc(C(CNC(=O)c2cccc(S(=O)(=O)N3CCCCC3)c2)N2CCCC2)cc1 (stereo not drawn) | -43.8%
CN(C)S(=O)(=O)c1cccc(C(=O)Nc2ccccc2N2CCCCC2)c1 | 5.55%
CCOC(=O)N1CCN(C(=O)c2cc(-c3ccncc3)nc3ccccc23)CC1 | -48.4%
Cc1c(C(=O)N2CCCCCC2)c(S(=O)(=O)Nc2cccc(F)c2)c(C)n1C | 9.56%
CCN(Cc1ccncc1)C(=O)c1cc(COc2c(C)cccc2C)on1 | -75.3%
O=C(Nc1ccc(Cl)cc1C(=O)NCC1CCCO1)c1ccc(Cl)cc1Cl (stereo not drawn) | -10.2%
CCN(Cc1ccccc1)C(=O)COC(=O)CNC(=O)c1ccc(C)s1 | 1.42%
Cc1nonc1OCC(C)(COc1nonc1C)NC(=O)c1ccc(Cl)cc1 | -61.1%
Cc1ccc(-n2nc3c(c2NC(=O)c2ccco2)CS(=O)(=O)C3)cc1 | -25.7%
Fc1ccc(CN2CCCN(Cc3nc(-c4ccc5c(c4)OCO5)no3)CC2)cc1 | -62.2%
Cc1ccc(NC(=O)CCCCCN2C(=O)[C@@H]3Cc4ccccc4CN3C2=O)c(C)c1 | 2.68%
